# Measured values as given in PMC4336329 (PLoS ONE, 2015).
# About 14,000 (4.5%) of roughly 310,000 compounds showed an effect of 50% or more. The effect is printed as a negative number. The sample holds strong results, similar compounds and a random draw of the others, so the mix is not that of the screen.
# Target: human ether-à-go-go-related gene (hERG) potassium channel (human, UniProt Q12809)
# Experiment: primary screen, population patch clamp on CHO cells stably expressing hERG; higher = less effect of the substance
# 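Further: peak tail current of the secondary pulse compared with the same well before compound.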
# human ether-à-go-go-related gene (hERG) potassium channel, sequence (Q12809 whole entry, looked up): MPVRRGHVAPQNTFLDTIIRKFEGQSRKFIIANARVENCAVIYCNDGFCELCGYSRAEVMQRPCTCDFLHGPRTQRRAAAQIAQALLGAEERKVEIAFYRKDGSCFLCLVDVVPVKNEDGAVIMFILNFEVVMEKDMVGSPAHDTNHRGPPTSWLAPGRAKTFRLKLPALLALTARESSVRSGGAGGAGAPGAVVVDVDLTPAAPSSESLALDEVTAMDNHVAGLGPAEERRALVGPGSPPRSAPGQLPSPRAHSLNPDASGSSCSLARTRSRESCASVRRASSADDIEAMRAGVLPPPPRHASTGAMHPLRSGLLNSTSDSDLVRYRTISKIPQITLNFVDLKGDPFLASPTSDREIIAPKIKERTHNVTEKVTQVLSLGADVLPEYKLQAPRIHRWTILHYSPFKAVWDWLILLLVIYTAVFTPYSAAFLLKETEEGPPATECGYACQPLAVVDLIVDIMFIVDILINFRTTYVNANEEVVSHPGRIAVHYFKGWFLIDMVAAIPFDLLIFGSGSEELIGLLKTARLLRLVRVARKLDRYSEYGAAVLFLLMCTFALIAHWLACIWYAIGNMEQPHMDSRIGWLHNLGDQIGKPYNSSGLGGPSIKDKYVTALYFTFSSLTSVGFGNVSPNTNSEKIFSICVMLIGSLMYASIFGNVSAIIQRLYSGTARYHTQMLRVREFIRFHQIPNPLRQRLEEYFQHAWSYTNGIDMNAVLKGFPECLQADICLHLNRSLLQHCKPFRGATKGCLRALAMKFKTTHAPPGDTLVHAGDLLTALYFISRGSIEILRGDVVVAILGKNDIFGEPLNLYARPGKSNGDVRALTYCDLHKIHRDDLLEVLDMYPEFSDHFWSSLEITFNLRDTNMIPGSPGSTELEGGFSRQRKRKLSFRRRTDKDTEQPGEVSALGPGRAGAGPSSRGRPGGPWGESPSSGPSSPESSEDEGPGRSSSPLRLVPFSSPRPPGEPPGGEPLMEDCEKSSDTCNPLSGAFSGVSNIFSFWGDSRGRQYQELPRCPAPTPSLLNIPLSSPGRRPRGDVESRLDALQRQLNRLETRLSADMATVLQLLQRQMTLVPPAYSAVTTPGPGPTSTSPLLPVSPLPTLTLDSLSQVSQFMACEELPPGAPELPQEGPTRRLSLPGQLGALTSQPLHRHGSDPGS
row,Structure (SMILES),"hERG current change (%, negative = inhibition) at 10uM [%]"
1,O=C(O)c1cc2c(cc1NC(=O)c1c(F)cccc1Cl)OCCCO2,5.08
2,Cc1cc(Oc2ccc(=O)n(C)n2)nc(SCc2ccccc2)n1,25.7
3,COc1ccc(CCNC(=O)C2CCN(S(=O)(=O)c3ccc(NC(C)=O)cc3)CC2)cc1OC,9.83
4,CCCn1c(SCC(=O)/C(C#N)=C(\C)N)n[nH]c1=O,7.25
5,CCCC(=O)Nc1nc2c(c(=O)[nH]1)CCCC2,10.2
6,O=C(COC(=O)c1ccc(Br)o1)Nc1ncc([N+](=O)[O-])s1,10.6
7,S=c1[nH]nc(-c2ccccc2)n1/N=C/c1c[nH]c2ccccc12,12.1
8,Cc1cccc(N(CC(O)CN(C)C)S(=O)(=O)c2ccccc2)c1.Cl (stereo not drawn),-63
9,N=c1c(S(=O)(=O)c2ccccc2)cc2c(=O)n3ccccc3nc2n1Cc1ccco1,-18.9
10,CCOc1ccc(-c2nnc3n2N=C(c2ccc(OC)cc2)CS3)cc1,0.919
11,Cc1ccc(Nc2nc(N)nc(CN3CCCCCC3)n2)cc1,-72.1
12,Cc1cccc(NC(=O)c2sc3ncn(CC(=O)N4CCN(c5ccccn5)CC4)c(=O)c3c2C)c1,-61.4
13,O=C1CN(C(=O)c2ccccc2F)C(c2ccc(F)cc2)c2cc(Br)ccc2N1 (stereo not drawn),-23
14,CSCC[C@H](NC(=O)[C@@H]1Cc2ccccc2CN1)C(=O)Nc1ccc2c(c1)OCCO2,-65.5
15,Cc1cc(C)cc(NC(=O)C(NCCN2CCOCC2)c2ccccc2)c1.O=C(O)C(=O)O (stereo not drawn),-7.91
16,CCc1nc2cc(CC(=O)O)ccc2o1,8.35
17,COc1cc(NC(=O)CN(C)S(=O)(=O)c2ccc(C)cc2)cc(OC)c1,-19.9
18,Cc1ccc(NC(=O)Cn2nnc3ccccc32)cc1,12.1
19,CC(C)(C)OC(=O)N1CCC(c2c(C(=O)N3CCN(C(=O)c4ccco4)CC3)cnn2-c2ccc(F)cc2)CC1,-14.8
20,CCN(CC)CCCCCC(=O)Nc1ccccc1C(=O)Nc1ccccc1,-55.8
21,O=C(NCCCN1CCCC1=O)NC1CCCCC1,10.9
22,COc1cc2c3nnc(-c4ccc(F)cc4)c-3cn(Cc3ccc(F)cc3)c2cc1OC,-28.5
23,COC(=O)COc1ccc(C(c2c(C)[nH][nH]c2=O)c2c(C)[nH][nH]c2=O)cc1,15.1
24,CCOC(=O)c1cc(C#N)c(N2CCCC2)nc1-c1ccccc1,-7.5

row,Structure (SMILES),"hERG current change (%, negative = inhibition) at 10uM [%]"
1,CC(=O)Nc1ccc(S(=O)(=O)N2CCC(c3nnc(-c4ccc(C)cc4)o3)CC2)cc1,-51.1
2,O=C(Nc1nccs1)C1CCN(S(=O)(=O)c2ccc(F)cc2)CC1,2.1
3,CCOC(=O)C1=C(c2ccccc2)NC(SCC(=O)NC2CCCCC2)=C(C#N)C1c1ccco1 (stereo not drawn),-1.35
4,CN1CCC(OC(=O)c2ccc(Cl)cc2Cl)CC1.Cl,-55.9
5,COCCN(C(=O)COC(=O)c1cccc2ccccc12)c1c(N)n(Cc2ccccc2)c(=O)[nH]c1=O,-0.159
6,CCC1CCCCN1C(=O)c1cccc(S(=O)(=O)Nc2cc(C(F)(F)F)ccc2Cl)c1 (stereo not drawn),2.59
7,Cc1ccc(S(=O)(=O)N2CCN(C(=O)c3ccco3)CC2)cc1,1.15
8,Cc1c(C)c(C)c(CN2CCSCC2)c(C)c1C,18.4
9,O=C(Cn1nc(-c2ccc(Cl)cc2)ccc1=O)NCCCN1CCN(Cc2ccccc2)CC1,-64.2
10,CCNC(=O)c1ccc(N(C)S(=O)(=O)c2cccs2)cc1,26.5
11,CC(=O)c1cccc(OCC(=O)N2CCN(CC(=O)Nc3cccc(F)c3)CC2)c1,-42.2
12,O=C(CSc1ncnc2scc(-c3ccccc3)c12)N1CCN(Cc2ccc3c(c2)OCO3)CC1,-35.7
13,Cc1ccc(C)c(Cn2nnc3c(=O)[nH]c(C4CCCN(C(=O)c5ccco5)C4)nc32)c1 (stereo not drawn),-38.3
14,COc1ccc(N2CCN(CCNC(=O)CCNS(=O)(=O)c3cccs3)CC2)cc1,-24.7
15,Fc1ccc(Cn2nnnc2CN2CCN(C3CCCCC3)CC2)cc1,-45.4
16,CC1(c2ccccc2)NC(=O)N(CC(=O)Nc2ccccc2C(=O)N2CCCCC2)C1=O (stereo not drawn),19.7
17,CCCCOc1ccc(C(=O)N/C(=C/C=C/c2ccccc2)C(=O)O)cc1,19.8
18,Cc1ccc(C)c(N2CCN(C(=O)CCCCn3c(=O)[nH]c4ccccc4c3=O)CC2)c1,-25.2
19,Cc1c(Br)c([N+](=O)[O-])nn1CC(=O)N1CCCc2ccccc21,2.48
20,COc1ccccc1C(=O)N/C(=C\c1ccc(Br)cc1)C(=O)N1CCCC1,-48.6
21,CCN(CC)C(=O)C1CCN(CC2CC=CCC2)CC1 (stereo not drawn),-0.0716
22,CCOc1ccc2c(c1)ncn2Cc1ccccc1,8.33
23,O=C(NCc1cccnc1)C1CCCCN1S(=O)(=O)c1ccc(F)cc1 (stereo not drawn),-20.9
24,COc1ccc(N2CCN(C(=O)COC(=O)Cc3cccc(OC)c3)CC2)cc1,-20

row,Structure (SMILES),"hERG current change (%, negative = inhibition) at 10uM [%]"
1,CCOC(=O)c1cnn(CCOC(=O)c2ccc(F)cc2)c1NC(=O)c1ccc(F)cc1,-19.4
2,CN1C[C@@H]2C[C@@H](c3ccc(C#CC(C)(C)O)s3)N3CCC[C@@]23C1=O,9.88
3,CCn1c(SCc2ccc(C(=O)Nc3cc(C)cc(C)c3)cc2)nnc1-c1ccncc1,-59.2
4,O=C(O)Cc1csc(-c2cccc(F)c2)n1,19.1
5,O=C(Nc1ccc(F)cc1F)C1CCN(S(=O)(=O)c2cccnc2)CC1,-1.85
6,CCCCCOC(=O)c1ccccc1C(=O)O,16.1
7,Cc1ccc(S(=O)(=O)c2cc3c(=O)n4cccc(C)c4nc3n(C3CCCCC3)c2=N)cc1,15.7
8,CCOc1cccc(C(=O)Nc2ccc3oc(-c4cccnc4)nc3c2)c1,-9.4
9,CCN1CCN(C(=O)CCNC(=O)Cn2ccc3ccccc3c2=O)CC1,13.9
10,C=C(C)c1cccc(C(C)(C)NC(=O)Nc2ccc(OC)cc2)c1,8.48
11,O=S(=O)(c1cnc[nH]1)N1CCN(c2ccc(F)cc2)CC1,-3
12,COc1ccc(/C=C/CN2CCC(n3nccc3NC(=O)C3CCCC3)CC2)cc1,-88.6
13,O=C(NCc1ccco1)c1cccn2c(=O)c3sccc3nc12,-68.4
14,Cn1c(CN2CCN(c3ccc(Cl)cc3)CC2)nc2ccccc21,-14.3
15,CCCc1cc(=O)oc2cc(C)cc(OC(C)C(=O)NCc3ccncc3)c12 (stereo not drawn),-69.5
16,CCCCn1c(NC(=O)c2ccc(Br)o2)c(S(=O)(=O)c2ccccc2)c2nc3ccccc3nc21,-0.885
17,CCN1CCN(c2nc(-c3cccnc3)nc3ccccc23)CC1.Cl,-55.4
18,O=C(NCc1ccco1)c1ccc(S(=O)(=O)c2cccc(S(=O)(=O)N3CCOCC3)c2)cc1,2.58
19,COc1ccc2nc(N(CCN(C)C)C(=O)c3ccc4c(c3)OCCO4)sc2c1.Cl,-35.3
20,O=C(c1cccc(S(=O)(=O)N2CCCCC2)c1)N1CCCCC1,5.7
21,CCn1c(CNC(=O)Cc2ccc(OC)cc2)nnc1SCC(=O)Nc1nccs1,-5.75
22,Cc1cc(=O)oc(C)c1C(=O)NCc1ccc(F)cc1,-15.9
23,Cc1ncoc1C(=O)N1CCCC(N2CCN(c3cccc(C(F)(F)F)c3)CC2)C1 (stereo not drawn),-35.7
24,Cl.O=C(NCCN1CCOCC1)c1ccc(Cl)c(S(=O)(=O)N2CCCCCC2)c1,-40.1

row,Structure (SMILES),"hERG current change (%, negative = inhibition) at 10uM [%]"
1,Cc1cc(Nc2c(C)n(C)n(-c3ccccc3)c2=O)n2c(nc3ccccc32)c1C#N,-73.6
2,O=C(c1ccc(Cl)c(S(=O)(=O)N2CCOCC2)c1)N1CCN(c2ccccn2)CC1,-44.2
3,Cn1c(=O)c2c(ncn2CC(=O)N2CCN(c3ccc(F)cc3)CC2)n(C)c1=O,-23.4
4,OC(COc1ccc(F)cc1)CN1CCN(CC(O)COc2ccc(F)cc2)CC1 (stereo not drawn),-71.5
5,CCN(CC)CCCNC(=O)c1cn(C)c2ccc(S(=O)(=O)N(C)C)cc2c1=O,3.07
6,COCCN1CCN(C(=O)C2CCC(=O)N(CCc3ccccc3)C2)CC1 (stereo not drawn),5.79
7,CC(CCc1ccccc1)NC(=O)c1cccc([N+](=O)[O-])c1 (stereo not drawn),-8.01
8,COc1ccc(Nc2nc(N)c([N+](=O)[O-])c(N3CCN(C)CC3)n2)cc1,-26.6
9,O=C(Oc1cc2oc(=O)cc(-c3ccccc3)c2cc1Cl)C1CCCCC1,4.05
10,COc1ccc(C)cc1NC(=O)CN1CCN(c2ccccc2F)CC1,-10.3
11,CN(C(=O)CCS(=O)(=O)c1ccc2c(c1)oc(=O)n2C)C1CCCCC1,3.68
12,COc1cccc2sc(N(CCCN(C)C)C(=O)COc3ccc(Cl)cc3)nc12.Cl,-80.2
13,CCOC(=O)Cn1cc(C#N)c(=O)[nH]c1=O,-17.8
14,CC(=O)c1cccc(S(=O)(=O)N2CCC(n3nnc4cc(F)ccc43)CC2)c1,-63.7
15,O=C(NCC1CCCO1)c1cn(Cc2ccccc2)nc1-c1ccccc1 (stereo not drawn),-0.0253
16,CC(Nc1nc(N2CCCC2)nc2ccccc12)c1ccccc1 (stereo not drawn),-79.2
17,CCC(C)c1ccccc1NC(=O)CN1CCN(C/C=C/c2ccccc2)CC1 (stereo not drawn),-60.4
18,COc1ccccc1/C=C1/C(=O)ON=C1C,12.5
19,Cc1ccc(Sc2c([N+](=O)[O-])ncn2C)cc1,3.39
20,O=C(CCCNS(=O)(=O)c1cccs1)N1CCN(c2cccc(Cl)c2)CC1,-56.9
21,Cc1cc(NC(=O)Nc2ccc(OCc3ccccc3)cc2)n(C)n1,23.8
22,CCn1c(=N)n(CC(O)COc2ccc(C)cc2)c2ccccc21.Cl (stereo not drawn),-70
23,CCOc1ccccc1NC(=O)NCc1ccco1,8.52
24,O=C(c1ccccc1)N(Cc1cccc(Br)c1)C1CCS(=O)(=O)C1 (stereo not drawn),-7.59
